{"source": "PubChem BioAssay AID1159580", "about": "(chemical genetic matrix, 2015)", "experiment": "chemical genetic growth profiling, strain panel (AID 1159580);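 note: tested at 20 µM; growth read once vehicle control cultures reached saturation at 30 °C; 1 = growth at the plate median or of vehicle wells; lower values mean less growth of the strain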", "conditions": "S. cerevisiae deletion strains, growth OD", "note": "Values joined by “and” are separate entries in the source; they are usually repeats but may differ in a detail not shown here. Equal values may be shown once. Among all 5,500 compounds or so, about 2,000 (36%) were called active. Roughly 18% stayed inconclusive and do not appear here. Cut-off read from the data, not from the text of the source: active = normalized growth mostly below about 0.91 (no sharp cut-off); inconclusive = no clear call, values can overlap the other calls; inactive = mostly above about 0.92. This is one part of the list."}
{"smiles": "CCC(=O)OCC(=O)[C@@]1(OC(=O)CC)[C@@H](C)CC2C3CCC4=CC(=O)C=C[C@]4(C)C3(F)[C@@H](O)C[C@@]21C", "note": "(stereo partly drawn)", "values": [{"measurement": "normalized growth", "setting": "locus YAL013W, strain DEP1, stronger effect = lower value", "result": "0.876 (active)"}, {"measurement": "normalized growth", "setting": "locus YAL021C, strain ccr4, stronger effect = lower value", "result": "0.958 (inactive)"}, {"measurement": "normalized growth", "setting": "locus YAL026C, strain drs2, stronger effect = lower value", "result": "1 (inactive)"}, {"measurement": "normalized growth", "setting": "locus YAL030W, strain snc1, stronger effect = lower value", "result": "1 (inactive)"}, {"measurement": "normalized growth", "setting": "locus YBL061C, strain skt5, stronger effect = lower value", "result": "1.01 (inactive)"}, {"measurement": "normalized growth", "setting": "locus YBR009C, strain hhf1, stronger effect = lower value", "result": "0.999 (inactive)"}, {"measurement": "normalized growth", "setting": "locus YBR021W, strain FUR4, stronger effect = lower value", "result": "0.779 (active)"}, {"measurement": "normalized growth", "setting": "locus YBR023C, strain chs3, stronger effect = lower value", "result": "1.01 (inactive)"}, {"measurement": "normalized growth", "setting": "locus YBR171W, strain sec66, stronger effect = lower value", "result": "1 (inactive)"}, {"measurement": "normalized growth", "setting": "locus YBR229C, strain ROT2, stronger effect = lower value", "result": "0.925 (inactive)"}, {"measurement": "normalized growth", "setting": "locus YBR231C, strain swc5, stronger effect = lower value", "result": "1.01 (inactive)"}, {"measurement": "normalized growth", "setting": "locus YBR279W, strain paf1, stronger effect = lower value", "result": "1.01 (inactive)"}, {"measurement": "normalized growth", "setting": "locus YCL011C, strain gbp2, stronger effect = lower value", "result": "0.988 (inactive)"}, {"measurement": "normalized growth", "setting": "locus YCL016C, strain dcc1, stronger effect = lower value", "result": "1.01 (inactive)"}, {"measurement": "normalized growth", "setting": "locus YCL029C, strain bik1, stronger effect = lower value", "result": "0.952 (inactive)"}, {"measurement": "normalized growth", "setting": "locus YCL061C, strain MRC1, stronger effect = lower value", "result": "1.01 (inactive)"}, {"measurement": "normalized growth", "setting": "locus YCL069W, strain vba3, stronger effect = lower value", "result": "0.996 (inactive)"}, {"measurement": "normalized growth", "setting": "locus YCR088W, strain abp1, stronger effect = lower value", "result": "0.997 (inactive)"}, {"measurement": "normalized growth", "setting": "locus YDL005C, strain med2, stronger effect = lower value", "result": "0.994 (inactive)"}, {"measurement": "normalized growth", "setting": "locus YDL035C, strain GPR1, stronger effect = lower value", "result": "0.846 (active)"}, {"measurement": "normalized growth", "setting": "locus YDL040C, strain nat1, stronger effect = lower value", "result": "1 (inactive)"}, {"measurement": "normalized growth", "setting": "locus YDL074C, strain BRE1, stronger effect = lower value", "result": "0.793 (inactive)"}, {"measurement": "normalized growth", "setting": "locus YDL101C, strain DUN1, stronger effect = lower value", "result": "0.95 (inactive)"}, {"measurement": "normalized growth", "setting": "locus YDL134C, strain PPH21, stronger effect = lower value", "result": "0.844 (active)"}, {"measurement": "normalized growth", "setting": "locus YDL185W, strain tfp1, stronger effect = lower value", "result": "0.927 (inactive)"}, {"measurement": "normalized growth", "setting": "locus YDL192W, strain arf1, stronger effect = lower value", "result": "0.927 (inactive)"}, {"measurement": "normalized growth", "setting": "locus YDR001C, strain nth1, stronger effect = lower value", "result": "0.991 (inactive)"}, {"measurement": "normalized growth", "setting": "locus YDR069C, strain doa4, stronger effect = lower value", "result": "0.993 (inactive)"}, {"measurement": "normalized growth", "setting": "locus YDR101C, strain arx1, stronger effect = lower value", "result": "0.948 (inactive)"}, {"measurement": "normalized growth", "setting": "locus YDR137W, strain rgp1, stronger effect = lower value", "result": "1.01 (inactive)"}, {"measurement": "normalized growth", "setting": "locus YDR150W, strain NUM1, stronger effect = lower value", "result": "0.974 (inactive)"}, {"measurement": "normalized growth", "setting": "locus YDR159W, strain sac3, stronger effect = lower value", "result": "1.01 (inactive)"}, {"measurement": "normalized growth", "setting": "locus YDR162C, strain NBP2, stronger effect = lower value", "result": "0.708 (active)"}, {"measurement": "normalized growth", "setting": "locus YDR195W, strain ref2", "result": "1 (inactive)"}, {"measurement": "normalized growth", "setting": "locus YDR297W, strain sur2, stronger effect = lower value", "result": "0.996 (inactive)"}, {"measurement": "normalized growth", "setting": "locus YDR318W, strain mcm21, stronger effect = lower value", "result": "0.945 (inactive)"}, {"measurement": "normalized growth", "setting": "locus YDR334W, strain swr1, stronger effect = lower value", "result": "1.01 (inactive)"}, {"measurement": "normalized growth", "setting": "locus YDR335W, strain msn5, stronger effect = lower value", "result": "0.998 (inactive)"}, {"measurement": "normalized growth", "setting": "locus YDR388W, stronger effect = lower value", "result": "0.947 (inactive)"}, {"measurement": "normalized growth", "setting": "locus YDR392W, strain spt3, stronger effect = lower value", "result": "0.988 (inactive)"}, {"measurement": "normalized growth", "setting": "locus YDR502C, strain sam2, stronger effect = lower value", "result": "0.926 (inactive)"}, {"measurement": "normalized growth", "setting": "locus YEL003W, strain gim4, stronger effect = lower value", "result": "0.996 (inactive)"}, {"measurement": "normalized growth", "setting": "locus YEL037C, strain rad23, stronger effect = lower value", "result": "0.987 (inactive)"}, {"measurement": "normalized growth", "setting": "locus YEL061C, strain CIN8 (second series), stronger effect = lower value", "result": "0.989 (inactive)"}, {"measurement": "normalized growth", "setting": "locus YEL061C, strain CIN8, stronger effect = lower value", "result": "0.935 (inactive)"}, {"measurement": "normalized growth", "setting": "locus YER015W, strain faa2, stronger effect = lower value", "result": "0.995 (inactive)"}, {"measurement": "normalized growth", "setting": "locus YER016W, strain bim1, stronger effect = lower value", "result": "1.01 (inactive)"}, {"measurement": "normalized growth", "setting": "locus YER110C, stronger effect = lower value", "result": "0.952 (inactive)"}, {"measurement": "normalized growth", "setting": "locus YER111C, strain swi4, stronger effect = lower value", "result": "0.999 (inactive)"}, {"measurement": "normalized growth", "setting": "locus YER155C, strain BEM2 (second series), stronger effect = lower value", "result": "1.01 (inactive)"}, {"measurement": "normalized growth", "setting": "locus YER155C, strain BEM2, stronger effect = lower value", "result": "0.963 (inactive)"}, {"measurement": "normalized growth", "setting": "locus YER167W, strain BCK2, stronger effect = lower value", "result": "0.881 (active)"}, {"measurement": "normalized growth", "setting": "locus YFR010W, strain ubp6, stronger effect = lower value", "result": "0.993 (inactive)"}, {"measurement": "normalized growth", "setting": "locus YGL078C, strain dbp3, stronger effect = lower value", "result": "0.975 (inactive)"}, {"measurement": "normalized growth", "setting": "locus YGL086W, strain mad1, stronger effect = lower value", "result": "0.954 (inactive)"}, {"measurement": "normalized growth", "setting": "locus YGL167C, strain pmr1, stronger effect = lower value", "result": "1 (inactive)"}, {"measurement": "normalized growth", "setting": "locus YGL173C, strain kem1, stronger effect = lower value", "result": "1 (inactive)"}, {"measurement": "normalized growth", "setting": "locus YGL227W, strain vid30, stronger effect = lower value", "result": "0.995 (inactive)"}, {"measurement": "normalized growth", "setting": "locus YGL240W, strain doc1, stronger effect = lower value", "result": "1 (inactive)"}, {"measurement": "normalized growth", "setting": "locus YGL248W, strain PDE1, stronger effect = lower value", "result": "0.943 (inactive)"}, {"measurement": "normalized growth", "setting": "locus YGL253W, strain hxk2, stronger effect = lower value", "result": "1.03 (inactive)"}, {"measurement": "normalized growth", "setting": "locus YGR135W, strain pre9, stronger effect = lower value", "result": "0.863 (active)"}, {"measurement": "normalized growth", "setting": "locus YGR252W, strain gcn5, stronger effect = lower value", "result": "0.71 (active)"}, {"measurement": "normalized growth", "setting": "locus YHR013C, strain ard1, stronger effect = lower value", "result": "1.01 (inactive)"}, {"measurement": "normalized growth", "setting": "locus YHR027C, strain rpn1, stronger effect = lower value", "result": "1 (inactive)"}, {"measurement": "normalized growth", "setting": "locus YHR030C, strain SLT2, stronger effect = lower value", "result": "0.896 (active) and 0.998 (inactive)"}, {"measurement": "normalized growth", "setting": "locus YHR079C, strain IRE1 (second series), stronger effect = lower value", "result": "0.974 (inactive)"}, {"measurement": "normalized growth", "setting": "locus YHR079C, strain IRE1, stronger effect = lower value", "result": "1.02 (inactive)"}, {"measurement": "normalized growth", "setting": "locus YHR094C, strain hxt1, stronger effect = lower value", "result": "0.965 (inactive)"}, {"measurement": "normalized growth", "setting": "locus YHR129C, strain ARP1, stronger effect = lower value", "result": "0.943 (inactive)"}, {"measurement": "normalized growth", "setting": "locus YHR142W, strain chs7, stronger effect = lower value", "result": "0.988 (inactive)"}, {"measurement": "normalized growth", "setting": "locus YHR200W, strain rpn10, stronger effect = lower value", "result": "0.929 (inactive)"}, {"measurement": "normalized growth", "setting": "locus YIL066C, strain RNR3, stronger effect = lower value", "result": "0.806 (active)"}, {"measurement": "normalized growth", "setting": "locus YIL073C, strain SPO22, stronger effect = lower value", "result": "0.825 (inactive)"}, {"measurement": "normalized growth", "setting": "locus YIL125W, strain kgd1, stronger effect = lower value", "result": "0.971 (inactive)"}, {"measurement": "normalized growth", "setting": "locus YIR030C, strain dcg1, stronger effect = lower value", "result": "0.959 (inactive)"}, {"measurement": "normalized growth", "setting": "locus YJL092W, strain hpr5, stronger effect = lower value", "result": "0.996 (inactive)"}, {"measurement": "normalized growth", "setting": "locus YJL095W, strain BCK1 (second series), stronger effect = lower value", "result": "1 (inactive)"}, {"measurement": "normalized growth", "setting": "locus YJL095W, strain BCK1, stronger effect = lower value", "result": "0.761 (active) and 1.01 (inactive)"}, {"measurement": "normalized growth", "setting": "locus YJL115W, strain asf1, stronger effect = lower value", "result": "0.999 (inactive)"}, {"measurement": "normalized growth", "setting": "locus YJL129C, strain trk1, stronger effect = lower value", "result": "0.951 (inactive)"}, {"measurement": "normalized growth", "setting": "locus YJL134W, strain LCB3, stronger effect = lower value", "result": "0.961 (inactive)"}, {"measurement": "normalized growth", "setting": "locus YJL154C, strain vps35, stronger effect = lower value", "result": "0.981 (inactive)"}, {"measurement": "normalized growth", "setting": "locus YJL164C, strain tpk1, stronger effect = lower value", "result": "1 (inactive)"}, {"measurement": "normalized growth", "setting": "locus YJL166W, strain qcr8, stronger effect = lower value", "result": "0.997 (inactive)"}, {"measurement": "normalized growth", "setting": "locus YJL168C, strain set2, stronger effect = lower value", "result": "0.956 (inactive)"}, {"measurement": "normalized growth", "setting": "locus YJL187C, strain SWE1 (second series), stronger effect = lower value", "result": "0.942 (inactive)"}, {"measurement": "normalized growth", "setting": "locus YJL187C, strain SWE1, stronger effect = lower value", "result": "0.996 (inactive)"}]}
